Assay results reported in PubChem BioAssay (EPA / NIEHS).
Where “and” joins values, the source holds several entries; their conditions need not be identical. Equal values may be shown once. Where a structure was tested more than once in an assay, its records may differ in their call. Calls of active or inactive are those of the source. The calls were made as follows: active = hit-call score of the fitted dose curve at least 0.9, where 1 is the maximum; inactive = score below 0.9.

The molecules below were run on Interferon-gamma inducible Protein 10 (IP10), CXCL10 (gene 3627) (assay: BSK_hDFCGF_IP10: BioMAP Diversity Plus: hDFCGF Assay for Interferon-gamma inducible Protein 10 (IP10) Biomarker Activity (AID 2283053)). Details: primary human foreskin fibroblasts; actives raise or lower the signal.
Method: BSK_hDFCGF is a cell-based, multiplexed-readout assay that uses foreskin fibroblast, a human skin primary cell, with measurements taken at 24 hours after chemical dosing in a 96-well plate.BSK_hDFCGF_IP10 is an assay component measured in the BSK_hDFCGF assay. It measures IP-10 antibody related to regulation of gene expression using ELISA technology.Data from the assay component BSK_hDFCGF_IP10 was analyzed into 1 assay endpoint. This assay endpoint, BSK_hDFCGF_IP10, was analyzed with bidirectional fitting relative to DMSO as the negative control and baseline of activity. Using a type of binding reporter, gain or loss-of-signal activity can be used to understand changes in the signaling as they relate to the gene CXCL10. Furthermore, this assay endpoint can be referred to as a primary readout, because this assay has produced multiple assay endpoints where this one serves a signaling function. To generalize the intended target to other relatable targets, this assay endpoint is annotated to the cytokine intended target family, where the subfamily is chemotactic factor.
The levels of cell surface (or secreted, indicated by the prefix "s") biomarker endpoints were measured by ELISA. Overt cytotoxicity to cells in confluent adherent cultures (all systems other than the BT system) was assessed by measuring total protein levels using sulforhodamine B (SRB) staining in parallel cultures at the time of biomarker measurements, indicated as SRB endpoints. For proliferation assays for adherent cell types, individual cell types are cultured at sub-confluence and relative cell numbers quantified by SRB staining at time points optimized for each system (48 h: 3C and CASM3C systems; 72 h: BT and HDF3CGF systems; 96 h: SAg system). SRB was performed by staining cells with 0.1% SRB after fixation with 10% TCA and reading wells at 560 nm.Viability and proliferation of PBMC (T cells) was quantified by Alamar Blue reduction for the SAg and BT systems. For PBMC viability (referred to as PBMC Cytotoxicity within the assay endpoint names), cells were plated (75,000/well in a 96-well plate) and then chemical samples added for 1 h before addition of activators, SEB and TSST-1 (20 ng/mL final concentration each). Cells were incubated for 90 h. Then, Alamar Blue (20 uL/well) (Invitrogen, Cat DAL1100) was added for 6 h, and the plates were read with a fluorescence microplate reader at 546/580 nm (excitation/emission). For PBMC proliferation, cells were plated and activated as above but incubated for only 16 h prior to addition of Alamar Blue. Plates were read after 6 h.

Row | Compound | outcome | AC50
1 | CCN(CC)c1ccc2c(c1)Oc1cc(N(CC)CC)ccc1C21OC(=O)c2ccccc21 | inactive | –
2 | CC(C)CCCC(C)CCO (stereo not given) | inactive | –
3 | NCC(F)(F)C(F)(F)C(F)(F)C(F)(F)C(F)(F)C(F)(F)C(F)(F)C(F)(F)F | inactive | –
4 | COC(F)(C(F)F)C(F)(F)F (stereo not given) | inactive | –
5 | O=C=NCc1cccc(CN=C=O)c1 | inactive | –
6 | CCN(CC)c1ccc(N=Nc2ccccc2)cc1 | inactive | –
7 | O=S(=O)(OCC(F)(F)F)C(F)(F)C(F)(F)C(F)(F)C(F)(F)F | – | 15.9 µM (active) and 16.4 µM (active)
8 | C[Si](Cl)(Cl)CCC(F)(F)C(F)(F)C(F)(F)C(F)(F)C(F)(F)C(F)(F)F | inactive | 2.48 µM (active)
9 | Cc1cc(O)c(C(C)(C)C)cc1C(C)(C)C | – | 6.51 µM (active)
10 | OC(O)C(F)(F)C(F)(F)F | inactive | –
11 | OCCCCC(F)(F)C(F)(F)C(F)(F)C(F)(F)F | inactive | –
12 | NCC(F)(F)C(F)(F)C(F)(F)C(F)(F)C(F)(F)C(F)(F)F | inactive | –
13 | CCN(CC)c1ccc(C=O)c(O)c1 | inactive | –
14 | C=CC(=O)OCC(F)(F)C(F)(F)C(F)(F)C(F)(F)C(F)(F)C(F)(F)C(F)(F)C(F)F | inactive | 28.8 µM (active)
15 | C=C(C)C(=O)OCC(F)(F)C(F)(F)C(F)(F)C(F)F | inactive | –
16 | O=C1C=CC(=O)N1c1ccc(Cc2ccc(N3C(=O)C=CC3=O)cc2)cc1 | – | 2.58 µM (active)
17 | O=C1c2c(O)ccc(Nc3ccc(CCO)cc3)c2C(=O)c2c([N+](=O)[O-])ccc(O)c21 | – | 20 µM (active)
18 | CCN=C1C=CC(=C(c2ccc(N(CC)CC)cc2)c2ccc(N(CC)CC)cc2)c2ccccc21 | – | 1.52 µM (active) and 1.32 µM (active)

Row | Compound | outcome | AC50
19 | FC(F)(F)C(F)(F)C(F)(F)C(F)(F)C(F)(F)C(F)(F)C(F)(F)CCI | inactive | 2.45 µM (active)
20 | OCC(O)CC(F)(F)C(F)(F)C(F)(F)C(F)(F)F (stereo not given) | inactive | –
21 | O=C(O)CCC(F)(F)C(F)(F)C(F)(F)F | inactive | –
22 | O=C(O)CCC(F)(F)C(F)(F)C(F)(F)C(F)(F)C(F)(F)C(F)(F)C(F)(F)F | inactive | –
23 | NC(=O)C(F)(F)C(F)(F)C(F)(F)F | inactive | –
24 | O=C(Cl)C(F)(F)C(F)(F)C(F)(F)C(F)(F)C(F)(F)C(F)(F)C(F)(F)F | inactive | –
25 | FC(F)(F)C(F)(F)C(F)(F)CC1CO1 (stereo not given) | inactive | 12.9 µM (active)
26 | O=C(O)C(F)(F)C(F)(F)C(F)(F)OC(F)(C(F)(F)F)C(F)(F)F | inactive | –
27 | C=CC(=O)OCCC(F)(F)C(F)(F)C(F)(F)C(F)(F)F | – | 30 µM (active) and 21.3 µM (active)
28 | O=C(O)C(F)(F)C(F)(F)C(F)(F)OC(F)(F)F | inactive | –
29 | CCN(CCO)S(=O)(=O)C(F)(F)C(F)(F)C(F)(F)C(F)(F)C(F)(F)C(F)(F)C(F)(F)C(F)(F)F | – | 35.9 µM (active) and 30 µM (active)
30 | Cc1ccc(O)c(-n2nc3ccccc3n2)c1 | inactive | –
31 | O=S(=O)(O)CCC(F)(F)C(F)(F)C(F)(F)C(F)(F)F | inactive | –
32 | O=S(=O)(O)CCC(F)(F)C(F)(F)C(F)(F)C(F)(F)C(F)(F)C(F)(F)C(F)(F)C(F)(F)F | inactive | –
33 | O=S(=O)(Cl)C(F)(F)C(F)(F)C(F)(F)C(F)(F)C(F)(F)C(F)(F)C(F)(F)C(F)(F)F | inactive | –
34 | NC(O)(C(F)(F)F)C(F)(F)F | inactive | –
35 | O=C(O)C(F)(F)OC(F)(F)C(F)(F)OC(F)(F)C(F)(F)OC(F)(F)F | inactive | –
36 | CCN(CC)c1ccc(C=O)cc1 | inactive | –
